# From PubChem
# Rows were chosen to be rich in hits. Some 6% of all compounds tested hit in one or more screens of this group.
# D3 antag: blocks the human D3 dopamine receptor. P35462. D3R cells, DiscoveRx beta-arrestin luminescence, antagonist mode; stronger effect = lower value. max response, negative = inhibition, %. actives 2.5% (n = 360,000); in the data active = max response below about -50%; note: % is set by controls: 0 for no effect and ±100 for the full control effect
#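 Cells plated overnight at 1500 cells/well, then exposed to library compounds with dopamine controls for 90 minutes at 37 degrees C. DiscoveRx reagent added for 30–60 minutes at room temperature; luminescence read, quantitative HTS format.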
# D1 PAM: enhances dopamine response at the human D1 receptor; P21728; HEK293 TREx D1 cells, calcium flux, dopamine EC20 potentiation; potentiation, % at 10 µM; actives 0.036% (n = 360,000); in the data active = potentiation above about 30%; note: 0% is about no effect
# Target sequence (P21728 whole entry, looked up): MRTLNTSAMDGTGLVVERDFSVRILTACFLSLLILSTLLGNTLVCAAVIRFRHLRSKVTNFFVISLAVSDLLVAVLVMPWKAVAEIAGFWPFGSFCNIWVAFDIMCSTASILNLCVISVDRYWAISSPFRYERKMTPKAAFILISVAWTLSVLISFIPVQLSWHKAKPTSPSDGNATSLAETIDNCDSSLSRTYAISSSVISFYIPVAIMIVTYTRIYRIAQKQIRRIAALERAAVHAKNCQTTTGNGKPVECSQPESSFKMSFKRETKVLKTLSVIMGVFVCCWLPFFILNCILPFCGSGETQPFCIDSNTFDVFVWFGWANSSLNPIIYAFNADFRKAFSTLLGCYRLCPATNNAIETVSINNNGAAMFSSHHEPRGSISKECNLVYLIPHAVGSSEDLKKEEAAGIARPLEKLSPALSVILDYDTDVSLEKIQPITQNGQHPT
# DRD3 agonist: D3 dopamine receptor (human) agonism; P35462; D3R DiscoveRx beta-arrestin cells, luminescence, 90 min; max activation, %; actives 0.58% (n = 410,000); AID 652048; in the data active = max activation above about 30%; note: 0% is about no effect
#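 Agonist-mode cell screen: cells plated at 1500/well and incubated overnight at 37 °C, then exposed to library compounds for 90 min at 37 °C. Detection reagent was added for 30–60 min at room temperature, and luminescence was read.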
# D1 agonist: human D1 receptor agonism | P21728 | HEK293 T-REx D1 cells, calcium flux, agonist mode | activation, % at 2 µM | actives 1% (n = 360,000) | AID 504660; in the data active = activation above about 30%; note: 0% is about no effect
#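 Agonism was scored from calcium flux recorded over 180 s (1 read/s) after pintool compound addition, following a 10-cycle baseline. Cells were inducible force-coupled HEK293 TREx D1, plated overnight at 30 C and loaded with no-wash calcium dye.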
# D1 antag: antagonists of human D1 dopamine receptor; P21728; HEK293 TREx D1 cells, calcium flux, dopamine EC80; stronger effect = lower value; activity change, negative = inhibition, % at 10 µM; actives 3.2% (n = 360,000); in the data active = activity change below about -30%; note: % is set by controls: 0 for no effect and ±100 for the full control effect
#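 After overnight tetracycline induction at 30 C, force-coupled D1 HEK293 cells took up a no-wash calcium dye at room temperature. Compounds were added and monitored 180 s, and the response to EC80 dopamine was then recorded.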
# * hit, by the source's call; ? = inconclusive; . = no result shown.
SMILES,D3 antag,D1 PAM,DRD3 agonist,D1 agonist,D1 antag
CCCc1cc(=O)oc2cc(OCc3ccc(C(=O)O)cc3)ccc12,1,6,11,6,-8
CC(CN1c2ccccc2Sc2ccccc21)N(C)C (centres undefined),-98*,-3,-79,3,-8
COc1ccc(-c2cn(Cc3ccc4ccccc4c3)nn2)cc1,-10,-3,6,7,-32*
O=S1(=O)CC(N2CCC(c3ccccc3)CC2)CN1Cc1ccccc1 (centres undefined),-8,.,9,.,.
O=C(c1cccc(S(=O)(=O)Nc2ccccc2Cl)c1)N1CCC1,-59*,2,-4,0,-16
Cc1noc(C)c1S(=O)(=O)N1CCN(c2ccccc2)CC1,-20,.,3,0,-63*
CCN1CCN(Cc2ccc(NC(=O)Nc3ccccc3Cl)cc2)CC1,-61*,-1,-15,3,-9
Cc1ccc2c(C)c(C(=O)N(C)C(C)c3ccon3)oc2c1C (centres undefined),12,-1,-1,2,-39*
O=C(C1CCN(c2ncnc3c2nc2n3CCCCC2)CC1)N1CCN(c2ccc(Cl)cc2)CC1,.,-1,5,-2,1
CCOC(=O)c1c(C)sc(-c2c(-c3cc(C)ccc3C)[nH]c3c2c(=O)[nH]c(=O)n3C)c1O,.,1,3,20,12
Cc1ccc(CSCCNC(=O)c2ccccc2)cc1,13,-2,3,14,1
CC(C)N=c1scc(-c2ccco2)n1/N=C/c1ccc(O)c(O)c1,5,-2,19,3,-14
COc1ccc(Cl)cc1NC(=O)Nc1cn(C)nc1C,8,-5,-22,17,-61*
COc1ccc(S(=O)(=O)c2cc3cc(C(C)(C)C)cc(O)c3oc2=O)cc1,.,-3,0,2,-6
COc1ccc(C(=S)NCS(=O)(=O)c2ccc(C)cc2)cc1,-17,-4,-5,6,-35*
CC(C)c1ccccc1OCCCN1CCCC1,-87*,-3,-2,7,-3
CCOc1ccc(S(=O)(=O)N2CCC(C(=O)OCc3cccc(OC)c3OC)CC2)cc1,4,-4,-1,22,0
COc1ccc(-c2cc3c(=O)n(CC(=O)NCCCN4CCC(Cc5ccccc5)CC4)ncn3n2)cc1,-101*,-6,-23,10,2
COc1ccc(C2NC(c3ccc(OC)cc3)C(C)C(=O)C2C)cc1 (centres undefined),-13,-5,10,2,-10
CNC(=S)N1CCC(C(=O)c2ccc(Cl)cc2)CC1,67,.,5,.,.
Cc1cc(F)ccc1-c1cc(C(=O)NCc2ccc(C(F)(F)F)cc2)[nH]n1,?,.,-16,.,.
CCNc1c(NS(=O)(=O)c2ccc(Br)s2)c(=O)oc2ccccc12,-11,-3,3,-3,-41*
COc1cccc(C(=O)NC2CCN(CC(=O)Nc3nccs3)CC2)c1,-24,-2,-5,2,-33*
O=C(O)c1ccc(-c2ccc(/C=N/Nc3ccc([N+](=O)[O-])cc3)o2)cc1,?,0,-6,151*,5
CSCCC(NC(=O)c1ccccc1)C(=O)NC1CCCC1 (centres undefined),4,-3,12,2,-1
SMILES,D3 antag,D1 PAM,DRD3 agonist,D1 agonist,D1 antag
COc1cccc(CNc2nc3ccccc3c3nc(-c4cccc(C)c4)nn23)c1,.,-5,4,4,-14
Cc1cc(NS(=O)(=O)c2cn(C)c(C)n2)ccc1Br,.,-2,-11,3,6
Cc1cc(/C=N/N2CCN(C)CC2)c(C)n1-c1ccccc1F,-71*,-11,-9,4,6
Cc1c(C)n(Cc2ccccc2)c2ccc(C(=O)OCCN(C)C)cc12,-23,-4,-21,57*,-25
COc1ccccc1C(=O)n1nc(-c2ccco2)nc1SC,-6,-11,0,2,-34*
COc1cccc(-c2nn(C)c3sc(C(=O)N4CCN(c5cccc(C(F)(F)F)c5)CC4)cc23)c1,.,6,27,6,-14
O=C(O)c1cc2cc(Cl)ccc2oc1=O,-28,-3,34*,2,-13
CCCCCn1c(CN2CCN(c3cccc(Cl)c3)CC2)nc2c1c(=O)n(C)c(=O)n2C,-9,-2,1,3,9
Oc1ccc2ccccc2c1CN1CCN(C/C=C/c2ccccc2)CC1,-56*,-5,-26,5,7
O=C(Nc1ccc2c(c1)oc1ccccc12)c1ccncc1,-9,-3,-2,5,-24
Cc1ccc(NC(=O)[C@H](NC(=O)[C@@H]2Cc3ccccc3CN2)c2ccccc2)cc1,-100*,0,-18,1,-29
CSc1nc(C(=O)N2CCCC(Nc3ccc(C)c(C)c3)C2)cs1 (centres undefined),5,3,4,-1,-16
O=C(COc1ccc(Cl)cc1)Nc1cc2c3c(c1)CC(=O)N3CCC2,9,0,0,0,8
Cn1c(-c2ccccc2)cnc1NCc1ccccc1O,.,-1,-10,-1,2
Cc1ccccc1-c1ncc(CN2CCC(CO)(CCCc3ccccc3)CC2)cn1,-26,-3,-15,10,-55*
COc1ccc(S(=O)(=O)NCCc2cn3ccsc3n2)cc1,.,-4,2,1,-45*
O=C(CNC(=O)c1ccccc1)OC(Cc1ccccc1)C(=O)Nc1cc(C(F)(F)F)ccc1Cl (centres undefined),.,-3,.,3,-6
O=C(c1ccccc1)c1ccc2nc(Nc3ccccc3Cl)c3nncn3c2c1,.,5,-1,0,11
CC(C)OC(=O)NC(C)(C)COC(=O)Nc1cccc(Cl)c1,?,-9,-9,25,-13
O=C(CSc1ccccc1F)NNC(=O)c1ccncc1,9,3,7,1,5
COc1ccccc1N1CCN(CCN(C(=O)c2ccc(F)cc2)c2ccccn2)CC1,-116*,-4,-91,-1,-17
NC(=O)C1(N2CCCCC2)CCN(c2nc(-c3ccc(Br)cc3)cs2)CC1,17,-4,8,7,-14
C[C@@H]1COC(=O)[C@H](NC(=O)OCC2c3ccccc3-c3ccccc32)C/C=C\C[C@@H](CC(=O)N[C@@H](CO)Cc2ccccc2)C(=O)N1,0,.,-3,.,.
Cc1cc(NC(=O)CN2C(=O)NC(C)(c3ccc(OC(F)F)cc3)C2=O)no1 (centres undefined),15,-6,5,33*,4
COC(=O)CC1=C(C(=O)OC)C(c2cccs2)C(C#N)=C(N)O1 (centres undefined),-77*,-7,-6,4,29
COc1cccc(N2C(=O)N(CC(=O)NCc3cccc(OC)c3OC)c3ccccc3S2(=O)=O)c1,.,-2,7,3,-17
O=C(CCn1c(=O)c2cccn2c2cccnc21)Nc1ccccc1C(F)(F)F,.,-5,10,-1,11
CCN(c1ccccc1)S(=O)(=O)c1ccc(C(=O)N(CCCN(C)C)c2nc3cc4c(cc3s2)OCO4)cc1,-17,-6,-21,42*,-25
CC1(C(=O)NCc2ccccc2)Cc2c(-c3ccc4c(c3)OCO4)ccnc2O1 (centres undefined),?,.,-13,.,.
CC(=O)Nc1cncc(-c2cccc(C(=O)N(C)C)c2)n1,?,.,-1,.,.
